Only some compounds are listed: those with a hit (about 14% of all), similar ones and a draw of the others.
Pf growth 96h – Primary qHTS for delayed death inhibitors of the malarial parasite plastid, 96 hour incubation. P. falciparum luciferase reporter growth, 96 h. Potency, µM (top dose mostly 28.7 µM), for inactives: at the top dose activity change, negative = inhibition, actives largely listed as inhibitors. hit rate 6.9% among 320,000; further: potency means the concentration at half of the fitted maximal effect
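Erythrocytes infected with luciferase-expressing P. falciparum were dispensed at 2% hematocrit and 0.05% parasitemia (final), then incubated with compounds 96 hours at 37 C in 5% CO2. Luminescence after detection reagent addition reported growth.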
LASV entry inh – qHTS for Inhibitors of binding or entry into cells for Lassa Virus. Lassa virus pseudotype entry inhibition, cell reporter. Potency, µM (top dose mostly 37.9 µM), inactives show top-dose activity change, negative = inhibition, hits mostly inhibitors. hit rate 1.2% among 300,000. AID 540256, 2011; calls by dose curve; tested in HEK293 cells; further: potency means the concentration at half of the fitted maximal effect; nearly all actives have a fitted effect of over 50% in size
HCV inh – qHTS Assay for Inhibitors of Hepatitis C Virus (HCV). Huh7.5.1 HCVcc-Cre infection, luciferase reporter, 44 h. Potency, µM (highest dose often 41.8 µM), inactives show at the highest dose activity change, negative = inhibition, most hits filed as inhibitors. hit rate 3.4% among 340,000. AID 651820, 2012; further: potency means the concentration at half of the fitted maximal effect
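After 44 h co-culture of compound, cells and HCVcc-Cre (~0.5 moi), substrate is added for 15 min at room temperature and luciferase measured over 15 sec. Cells were seeded at 1,000/well and pre-cultured 4 h.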
Marburg entry inh – qHTS for inhibitors of binding or entry into cells for Marburg Virus. Marburg virus pseudotyped entry inhibition, cell reporter. Potency, µM (titrated, usually from 37.8 µM), without a hit: at the top dose activity change, negative = inhibition, hits mostly inhibitors. hit rate 1.8% among 300,000; calls by dose curve; tested in HEK293 cells; further: potency means the concentration at half of the fitted maximal effect
Pf growth 48h – Primary qHTS for delayed death inhibitors of the malarial parasite plastid, 48 hour incubation. Potency, µM (titrated, usually from 28.7 µM), without a hit: at the highest dose activity change, negative = inhibition, hits mostly inhibitors. AID 504832, 2011. P. falciparum luciferase growth in erythrocytes, 48 h. hit rate 5.9% among 310,000; further: potency means the concentration at half of the fitted maximal effect
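Firefly luciferase activity from engineered P. falciparum reports growth; inhibitors lower the luminescent signal. Cultures contained 2% hematocrit erythrocytes at 0.1% final parasitemia.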
HCMV antiviral – qHTS Assay for inhibitors of the human cytomegalovirus (HCMV). HFF cells, HCMV-luciferase reporter, 72 h; active compounds read low. activity change, negative = inhibition, % at 57.5 µM. hit rate 4.5% among 410,000. AID 1259415, 2018; in the data active means activity change below about -60%; inconclusive means no clear call, values can overlap the other calls; inactive means above about -39%
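Two-dose cell screen: HFF monolayers treated with compounds and infected with luciferase-expressing HCMV at 1 PFU/cell, 72 h at 37C, then lysed for luciferase measurement.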
An asterisk follows results filed as active; ? = inconclusive; nt = no result shown; [ ] = dose if it differs, or a comment. Unless noted, the call rests on the fitted dose curve; in most records, active means well fitted inhibition curve with a large enough effect; inconclusive means small, poorly fitted or top-dose-only effect, or another doubt; inactive means no such curve, though single readings can be large or run the other way. On the % scale 0 is the no-effect control and ±100 the full control effect.

SMILES | Pf growth 96h | LASV entry inh | HCV inh | Marburg entry inh | Pf growth 48h | HCMV antiviral
Cc1ccc(S(=O)(=O)N2CCCc3cc(NC(=O)c4ccc(Cl)cc4)ccc32)cc1 | nt | ? | nt | nt | nt | -10
C[C@H](NC(=O)c1nc[nH]c1C(=O)N[C@H](C)c1ccccc1)C(=O)OC(C)(C)C | 21% | nt | 13µM* | nt | ? | -1
Cc1cc(C)c(NC(=O)CN(C)C(=O)CCC(=O)c2ccc(C)s2)c(C)c1 | -12% | nt | ? | nt | ? | -6
Cc1cccc(CCNC(=O)CCS(=O)(=O)c2cc3c(cc2C)NC(=O)CO3)c1 | ? | -10%[46.1 µM] | -22% | nt | 7% | 22
O=C1c2[nH]nc(-c3ccccc3O)c2C(c2ccc(F)cc2)N1Cc1ccco1 (stereo not drawn) | nt | 8.2µM* | -1% | ? | ? | -35
CC(=O)C1=C(C)NC(SCC(=O)c2ccc(C)cc2)=C(C#N)C1c1ccco1 (stereo not drawn) | 6.6µM* | nt | 7.1µM* | nt | 9.3µM* | nt
CCCOc1ccccc1C1CC(=O)Nc2cc3c(cc21)OCCO3 (stereo not drawn) | -2% | ? | 2.5µM* | 2.8µM* | ? | nt
COc1ccc(NS(=O)(=O)c2ccc3c(c2)OCCO3)cc1OC | ? | -14%[46.1 µM] | 6.3µM* | ? | 24% | -75*
COc1ccc(Cl)cc1NC(=O)Cn1nnc(C(=O)NCc2ccc3c(c2)OCO3)c1N | 5% | -11%[46.1 µM] | 2% | -2%[46.1 µM] | 16% | -33
CC(=O)Oc1ccc(C2=Cc3ccc(OC(C)=O)cc3OC2C)cc1 (stereo not drawn) | nt | 6.3µM* | ? | ? | nt | ?
COc1ccc(Cl)cc1NC(=O)C/C(C)=N/NC(=O)c1ccc(O)cc1 | ? | ? | 26% | 3% | 12% | 13
CCn1c(=O)cc(SCC(=O)NCc2cccnc2)c2ccccc21 | 9.3µM* | -2% | -17% | -2% | 36% | 65
COc1ccccc1OCC(=O)OC/C(O)=C(\C#N)c1nc2ccccc2[nH]1 | ? | nt | -12% | nt | 20% | -99*
Cc1ccc(CCNC(=O)C(CC(C)C)NS(=O)(=O)c2ccc3c(c2)oc(=O)n3C)cc1 (stereo not drawn) | nt | ? | nt | -2%[46.1 µM] | nt | -7
Cc1ccc(N(Cc2ccccc2)C(=O)CSC(C)C(=O)Nc2cc(C)on2)cc1 (stereo not drawn) | nt | nt | nt | nt | nt | -64*
CCc1cc(C(c2ccncc2)N2CCN(C)CC2)c(NC(=O)c2ccccc2)s1 (stereo not drawn) | ? | 19% | 21% | ? | 13µM* | -24
CCCCCc1ccc(S(=O)(=O)NCCc2ccncc2)cc1 | nt | 2% | 10µM* | -20% | -6% | ?
O=C(COc1ccccc1)Nc1ccccc1N1CCCCC1 | 4% | -6% | ? | ? | ? | ?
O=C(O)C1=CC(c2ccc(Br)cc2)n2ncnc2N1 (stereo not drawn) | nt | 20%[46.1 µM] | nt | 2%[46.1 µM] | nt | -21
O=Cc1cn(Cc2ccc(F)cc2)c2ccccc12 | -25% | ? | 26% | ? | 30% | -1
Cc1cc(C)n2c(Nc3ccc4c(c3)OCCO4)c(-c3ccc(C)o3)nc2n1 | 5.9µM* | nt | -11% | nt | nt | 52
O=C(COc1ccc([N+](=O)[O-])cc1)Nc1ccccc1N1CCCC1 | 27% | nt | 5% | nt | 0% | -64*
O=C(N/N=C/c1ccc(Sc2nc3ccccc3[nH]2)o1)c1ccncc1 | -20% | ? | 10% | 21% | 1% | ?
CC(C)C(=O)OCC(=O)[C@@]12OC(C3CCCCC3)O[C@@H]1CC1C3CCC4=CC(=O)C=C[C@]4(C)C3[C@@H](O)C[C@@]12C (stereo partly drawn) | 0.76µM* | nt | nt | nt | 0.67µM* | nt
CC1=CC(C)(C)N2C(=O)C3(SCC(=O)N3c3ccc(F)cc3)c3cc(C)cc1c32 (stereo not drawn) | 4.1µM* | -3% | ? | ? | nt | -67*
SMILES | Pf growth 96h | LASV entry inh | HCV inh | Marburg entry inh | Pf growth 48h | HCMV antiviral
O=C(Nc1cccc(S(=O)(=O)N2CCOCC2)c1)[C@@H]1CCCN1S(=O)(=O)c1ccc(Cl)cc1 | 1.9µM* | -1% | ? | ? | ? | -12
COc1ccc(S(=O)(=O)NCC2(N3CCOCC3)CCCCC2)cc1OC | -9% | 10% | 2% | 0%[46.1 µM] | ? | -5
COC(=O)N(C)C[C@H]1OCc2cnnn2CCCC(=O)N([C@H](C)CO)C[C@H]1C | nt | nt | nt | nt | nt | 15
Cc1cc(C)c(S(=O)(=O)N2CCN(C(=O)CCOc3ccccc3C)CC2)c(C)c1 | ? | -5% | ? | -15% | 13µM* | -13
CCCCOc1ccccc1C1CC(=O)Nc2cc(OC)c(OC)cc21 (stereo not drawn) | nt | -14%[46.1 µM] | nt | -30%[46.1 µM] | nt | 15
COC(=O)/C(C#N)=C/c1c(N2CCN(c3cccc(Cl)c3)CC2)nc2c(C)cccn2c1=O | ? | nt | 8% | nt | ? | ?
O=C(Nc1ccccc1)c1ccc(S(=O)(=O)NCc2cccnc2)cc1 | 16% | -46% | 8.9µM* | ? | -13% | -5
COc1ccc(NC(=O)c2ccc(Br)o2)c([N+](=O)[O-])c1 | 1% | -9% | 6% | -1% | 101% | ?
CCCS(=O)(=O)NC(=O)C1(C)CCN(C(=O)c2oc3ccccc3c2C)C1 (stereo not drawn) | nt | nt | nt | nt | nt | 6
Cn1c(=O)oc2cc(S(=O)(=O)N3CCCC(C(=O)N4CCN(c5cccc(Cl)c5)CC4)C3)ccc21 (stereo not drawn) | nt | 3%[46.1 µM] | nt | -16%[46.1 µM] | nt | ?
COc1ccc(C2C(C(C)=O)=C(C)Nc3ncnn32)cc1 (stereo not drawn) | ? | nt | -4% | nt | 0% | 49
CCCN1CCC(NC(=O)CC2C(=O)NCCN2Cc2cccc(OC)c2)CC1 (stereo not drawn) | ? | nt | 5% | nt | 0% | 10
